# This is part of a sample that, as a whole, favours compounds with a hit. Of some 83,000 tested, about 20% had one in any assay.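 96-well plates, one dose, 48 hours. Percent growth reported; active if below 10.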 A number with no mark means an inactive call. Calls of active or inactive are those of the source.
# What was measured:
# Assay in all cases: NCI-60 one-dose screen, 48 h (100 = growth as untreated, 0 = no growth, -100 = all killed)
# Conditions in all cases: 10 µM unless noted
# HCT-15 colon = system: HCT-15 colon
# HT29 colon = system: HT29 colon
# SNB-75 CNS = system: SNB-75 CNS
# SNB-19 CNS = system: SNB-19 CNS
# U251 CNS = system: U251 CNS
# PC-3 prostate = system: PC-3 prostate
# SK-MEL-5 melanoma = system: SK-MEL-5 melanoma
# UACC-62 melanoma = system: UACC-62 melanoma
# LOX IMVI melanoma = system: LOX IMVI melanoma
# SK-MEL-28 melanoma = system: SK-MEL-28 melanoma
# SK-MEL-2 melanoma = system: SK-MEL-2 melanoma
# SN12C renal = system: SN12C renal
# UO-31 renal = system: UO-31 renal
# TK-10 renal = system: TK-10 renal
# ACHN renal = system: ACHN renal
# CAKI-1 renal = system: CAKI-1 renal
# CCRF-CEM leukemia = system: CCRF-CEM leukemia
# MOLT-4 leukemia = system: MOLT-4 leukemia
# EKVX NSCLC = system: EKVX NSCLC
# A498 renal = system: A498 renal
SMILES,growth (HCT-15 colon),growth (HT29 colon),growth (SNB-75 CNS),growth (SNB-19 CNS),growth (U251 CNS),growth (PC-3 prostate),growth (SK-MEL-5 melanoma),growth (UACC-62 melanoma),growth (LOX IMVI melanoma),growth (SK-MEL-28 melanoma),growth (SK-MEL-2 melanoma),growth (SN12C renal),growth (UO-31 renal),growth (TK-10 renal),growth (ACHN renal),growth (CAKI-1 renal),growth (CCRF-CEM leukemia),growth (MOLT-4 leukemia),growth (EKVX NSCLC),growth (A498 renal)
O=C(N/N=C/c1ccc2c(c1)OCO2)c1cnn2c1NC(c1ccccc1)C2 (centres undefined),28%,26.7%,54.8%,62.9%,69.6%,50.2%,37.3%,32.7%,26.4%,71.8%,50.1%,73.7%,67.5%,70.3%,46%,21.1%,67.7%,75.2%,,
COc1ccc(C2SC(C)C(=O)N2CCc2cccs2)cc1OC (centres undefined),87.8%,91.6%,69.1%,86.9%,83.2%,65.7%,49.4%,73.5%,81.9%,108%,93%,90.1%,,113%,80.1%,73.2%,75.9%,64.7%,66.4%,81.9%
COc1ccc(C2=NOC(CC(=O)N(CCO)CCO)C2)cc1OC1CCCC1 (centres undefined),98.6%,110%,86.5%,97%,97.5%,95.5%,94.1%,100%,103%,119%,106%,,88.3%,98.9%,104%,99.5%,112%,125%,91.5%,
Clc1ccccc1Nc1ccc2nnc(-c3ccncc3)n2n1,91.8%,99.2%,96.2%,107%,97.4%,75.7%,97.9%,98.4%,96.1%,122%,100%,87%,89.5%,76.8%,96.6%,86.1%,79.1%,89.6%,,72.8%
COc1cccc(C2C3=C(COC3=O)N(CCO)c3cc4c(cc32)CCC4)c1 (centres undefined),2.3% (active),-28.2% (active),-19.2% (active),11.3%,2.42% (active),23.5%,-16.2% (active),8.14% (active),14.8%,46.8%,36.8%,,42.3%,53.8%,35.5%,4.92% (active),20.9%,24.3%,27.9%,-19.8% (active)
COc1ccc(Nc2nc(NCCNc3ccnc4cc(Cl)ccc34)nc(N3CCOCC3)n2)cc1,15.1%,4.28% (active),38.4%,78%,48.2%,43.8%,48.7%,74.2%,40.2%,-80.7% (active),78.8%,61.4%,45.3%,103%,63.2%,80.2%,56.4%,35.6%,,-17.7% (active)
O=C(Nc1nc2ccccc2[nH]1)C(=O)Nc1nc2ccccc2[nH]1,86.2%,107%,93.4%,101%,96.5%,85.7%,99.2%,97.5%,93.5%,107%,98.8%,94.5%,69.6%,132%,93.4%,91.5%,94.7%,103%,,99.1%
Cc1c(NCC(=O)Nc2nc3ccccc3[nH]2)c(=O)n(-c2ccccc2)n1C,94.5%,105%,94.3%,97%,96.7%,92.7%,100%,102%,97.1%,110%,104%,99.4%,,117%,97.3%,97.9%,93.3%,104%,,74%
O=C1c2[nH]cc(CN[C@@H]3CCCN3)c2C(=O)c2c1c(O)c1ccccc1c2O,-38.9% (active),-98.4% (active),-71.6% (active),-84.9% (active),-98.9% (active),-95.1% (active),-89.8% (active),-100% (active),-93% (active),-100% (active),-17.3% (active),-32% (active),-31.1% (active),-89.3% (active),-92.8% (active),-18.4% (active),-85.6% (active),-84.7% (active),,
COc1ccc(-c2nc3sc(C)cn3c2/C=C/C(=O)c2cc(OC)c(OC)c(OC)c2)cc1,48.1%,60.1%,55.8%,75.6%,47.1%,19%,4.08% (active),36.7%,48.8%,41.4%,63%,,31.6%,96.9%,54.4%,76.7%,37.4%,12.2%,34%,52.5%
COc1ccc(/C=C2\Oc3cc(C)c(Cl)cc3C2=O)cc1OC,96.5%,109%,101%,98.4%,96.8%,101%,91.8%,87.3%,92.9%,114%,109%,,89.5%,112%,97.9%,87.2%,87.4%,91%,94%,
CCOC(=O)c1c(Cl)c2c(n1Cc1ccc(OC)cc1)-c1oncc1CCC2,83.7%,78.8%,75%,89.1%,89.3%,58.6%,72.1%,73.6%,77.8%,101%,103%,57.6%,66.2%,84.8%,73.9%,56.1%,62.2%,72.1%,,65.5%
Cl.Fc1c[c-]c(-c2ccccn2)c(F)c1.[Pt].c1ccc([PH+](CC[PH+](c2ccccc2)c2ccccc2)c2ccccc2)cc1,-76.2% (active),-73.5% (active),-94.2% (active),-76.4% (active),-62.2% (active),-70.1% (active),-99.3% (active),-81% (active),-82.4% (active),-94.1% (active),-76.8% (active),-75.8% (active),,-83.7% (active),-97.9% (active),-83.5% (active),-43% (active),-26.8% (active),-99.2% (active),
COc1ccc(OC2=CC(=O)c3ccc(C)nc3C2=O)cc1,76.1%,102%,53.4%,87.7%,96.4%,85.2%,83.5%,83.6%,75.6%,93.5%,99.5%,88.3%,,112%,51.4%,82.5%,,66.5%,96.5%,
COc1cccc(OC(=O)c2ccccc2)c1OC(=O)c1ccccc1,70.9%,85.3%,55.3%,73.5%,49.2%,77%,56.9%,66%,63%,84.7%,57.6%,76.7%,,87.7%,98.3%,75.2%,87.6%,79.5%,95.4%,88.9%
O=C(NCc1ccco1)C1CCN(S(=O)(=O)c2ccc(Cl)cc2)CC1,70.6%,83.2%,72.2%,84.3%,83%,-43.6% (active),75.7%,69.8%,77.1%,85.5%,82.6%,78.3%,57.5%,104%,83.5%,70.4%,-22.6% (active),47.2%,,59%
O=c1c2c(=NCCN3CCCC3)cc3c(=O)n(CCCN4CCOCC4)c(=O)c4c(-c5ccc(CN6CCCC6)cc5)cc(c(O)n1CCCN1CCOCC1)c2c4-3,-30% (active),-23.4% (active),-83.5% (active),-9.24% (active),-19.4% (active),-47.2% (active),-44.6% (active),-73.2% (active),-78.2% (active),-67.8% (active),-40.8% (active),,-6.74% (active),,-4.38% (active),0.0079% (active),-4.42% (active),0.115% (active),-37% (active),-85% (active)

# Source: PubChem BioAssay (NCI)
